Measured values taken from PubChem BioAssay (EPA / NIEHS).
Inconclusive results are not listed. The source made the active and inactive calls. How the source made its calls, unless noted: active means hit-call score of the fitted dose curve at least 0.9, where 1 is the maximum; inactive means score below 0.9.

Assay: STM_H9_OrnithineISnorm_perc: Stemina devTOX quickPredict H9 human embryonic stem cell (hESC)-based Assay for Ornithine (ORN) Metabolite Biomarker, Normalized (AID 2283712);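 further: ornithine released into spent medium during last day measured by mass spectrometry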
Outline: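 Metabolite endpoint from spent media of pluripotent H9 cells treated 72 h with daily re-feeding; ornithine measured by UPLC-HRMS against its 13C spike-in and referenced to the median 0.1% DMSO vehicle response.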

| SMILES | outcome | AC50 |
| --- | --- | --- |
| O=C1CCCO1 | inactive | – |
| Clc1ccc(Cl)c(Cl)c1 | inactive | – |
| CCN(CC)N=O | inactive | – |
| Nc1ccc(Oc2ccc(N)cc2)cc1 | – | 59.5 µM (active) |
| CNC(=O)Oc1cccc2c1OC(C)(C)C2 | inactive | – |
| Cc1ccc(N)cc1 | – | 61.2 µM (active) |
| C[N+](C)(C)CC1CO1 (stereo not drawn) | – | 21 µM (active) |

Assay: STM_H9_CystineISnorm_perc: Stemina devTOX quickPredict H9 human embryonic stem cell (hESC)-based Assay for Cystine (CYSS) Metabolite Biomarker, Normalized (AID 2283713)
Outline: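 Normalized cystine level in conditioned medium from the final 24h of a 72h treatment of pluripotent H9 cells (daily media and compound renewal). Quantified by UPLC-HRMS with C13-labeled internal standard; scaled to median of 0.1% DMSO vehicle wells.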

| SMILES | outcome | AC50 |
| --- | --- | --- |
| O=C1CCCO1 | inactive | – |
| Clc1ccc(Cl)c(Cl)c1 | inactive | – |
| CCN(CC)N=O | inactive | – |
| Nc1ccc(Oc2ccc(N)cc2)cc1 | inactive | – |
| CNC(=O)Oc1cccc2c1OC(C)(C)C2 | inactive | – |
| Cc1ccc(N)cc1 | – | 23.1 µM (active) |
| C[N+](C)(C)CC1CO1 (stereo not drawn) | – | 11 µM (active) |

Assay: STM_H9_OrnCyssISnorm_ratio: Stemina devTOX quickPredict H9 human embryonic stem cell (hESC)-based Assay for Ornithine (ORN):Cystine (CYSS) Ratio (AID 2283714; active means hit-call score of the fitted dose curve at least 0.9, where 1 is the maximum)
Outline: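 H9 hESC, 72h, q24h re-dose; last-day media → acetonitrile deproteinization → UPLC-HRMS. ORN:CYSS ratio from isotope-normalized EIC areas, vs 0.1% DMSO; MTX references on each plate.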

| SMILES | AC50 | outcome |
| --- | --- | --- |
| Nc1ccc(Oc2ccc(N)cc2)cc1 | 50.2 µM (active) | – |
| CNC(=O)Oc1cccc2c1OC(C)(C)C2 | – | inactive |
| Cc1ccc(N)cc1 | 30.4 µM (active) | – |
| C[N+](C)(C)CC1CO1 (stereo not drawn) | 16.5 µM (active) | – |
